# Bioassay records from PubChem.
# Compounds with a hit are over-represented: about 21% of the library has one in this group of screens.
# Cycloheximide cs = counter-screen hit for Shiga toxin inhibitors, cycloheximide; cell reporter, cycloheximide protein synthesis inhibition counterscreen; max response, %; 300,000 tested, 12% active; AID 2314; in the data active = max response mostly above about 13%, no sharp cut-off; inactive = mostly below about 14%; note: read at 38.3 µM for the half of the compounds with a filed dose
# NS1 inh = influenza NS1 inhibition; Potency, µM (doses to about 46.1 µM); 270,000 tested, 0.4% active; calls by dose curve; note: actives are rising curves; nearly all actives have a fitted effect of over 50% in size
#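 A cell-based growth assay was used: compounds that relieve NS1-induced slow growth of budding yeast raise OD600. Assay medium was yeast nitrogen base with ammonium sulphate and -URA supplement, pH 6.0, with 2% galactose.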
# Pf growth 96h = P. falciparum growth inhibition at 96 hours | P. falciparum luciferase reporter growth, 96 h | 320,000 tested, 6.9% active | AID 504834 | Potency, µM (top dose mostly 28.7 µM), hits mostly inhibitors
#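 P. falciparum expressing integrated firefly luciferase, in erythrocytes at 2% hematocrit, 0.05% parasitemia, incubated with compounds 96 h at 37 C, 5% CO2. Growth inhibition read as loss of luminescence; two-generation exposure targets delayed-death apicoplast inhibitors.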
# Pf growth 48h = inhibits P. falciparum growth in the first generation, 48 h | P. falciparum luciferase growth in erythrocytes, 48 h | Potency, µM (doses to about 28.7 µM), actives largely listed as inhibitors | 310,000 tested, 5.9% active
#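 In quantitative HTS format, infected erythrocytes bearing luciferase-reporter parasites were treated for a single generation at 37 C. Luminescence after adding detection reagent served as the growth measure.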
# Giardia FBPA inh-1 = blocks Giardia fructose-bisphosphate aldolase activity. Potency, µM (highest dose often 59.6 µM), usual class: inhibitors. 290,000 tested, 0.71% active. A8B2U2. purified Giardia FBPA; note: nearly all actives have a fitted effect of over 55% in size
# Target sequence (A8B2U2 whole entry, looked up): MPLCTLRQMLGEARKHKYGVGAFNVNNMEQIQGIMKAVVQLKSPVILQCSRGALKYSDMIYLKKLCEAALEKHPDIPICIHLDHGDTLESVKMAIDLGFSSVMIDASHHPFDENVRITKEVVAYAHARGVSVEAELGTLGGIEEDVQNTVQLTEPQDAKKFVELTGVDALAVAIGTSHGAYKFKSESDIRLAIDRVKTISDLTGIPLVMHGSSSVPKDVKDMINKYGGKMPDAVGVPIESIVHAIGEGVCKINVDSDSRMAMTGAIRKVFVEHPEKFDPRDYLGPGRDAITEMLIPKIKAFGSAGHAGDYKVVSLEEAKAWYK
#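 40 nM FBPA preincubated 10 min at RT with compound (up to 57.5 uM final), then substrate plus GAPDH/TPI/NAD/arsenate coupling and diaphorase/resazurin added. Fluorescence read after 20 min at RT, 525/598 nm.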
# Shiga inhibitor = inhibitors of Shiga toxin in Vero cells; 290,000 tested, 9.2% active; Vero cells, Shiga toxin protein synthesis inhibition reporter; inhibition, % at 38.7 µM; AID 2315; in the data active = inhibition mostly above about 28%, no sharp cut-off; inactive = mostly below about 43%
# Giardia growth = Giardia lamblia growth inhibition; shares compounds with Giardia FBPA inh-1; Giardia lamblia trophozoite growth inhibition; Potency, µM (titrated, usually from 57.5 µM), hits mostly inhibitors; 1,500 tested, 5% active; AID 2785;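 note: trophozoites exposed to compound for 48 h at 37 °C; nearly all actives have a fitted effect of over 70% in size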
# Mammal cell tox = toxic to mammalian cells in Giardia aldolase counter-screen; shares compounds with Giardia FBPA inh-1; mammalian cell viability counter-screen, qHTS; Potency, µM (series often up to 57.5 µM), usual class: inhibitors; 1,500 tested, 4% active;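 note: Chinese hamster ovary cells used as mammalian cytotoxicity surrogate; viability measured as cellular ATP by luminescence; compound exposure lasted 48 h before reading; nearly all actives have a fitted effect of over 60% in size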
# Giardia FBPA inh-2 = confirmation of Giardia fructose-bisphosphate aldolase inhibitors | shares compounds with Giardia FBPA inh-1 | purified Giardia aldolase enzyme activity, qHTS | Potency, µM (doses to about 57.5 µM), most hits filed as inhibitors | 1,500 tested, 5% active; note: nearly all actives have a fitted effect of over 45% in size
# Rabbit FBPA inh = selectivity test for Giardia aldolase inhibitors: rabbit aldolase. Potency, µM (highest dose often 57.5 µM), actives largely listed as inhibitors. shares compounds with Giardia FBPA inh-1. Rabbit muscle FBPA enzyme inhibition, selectivity counter-screen. AID 2794. 1,500 tested, 4% active; note: nearly all actives have a fitted effect of over 60% in size
# GAPDH coupling = counter-screen for Giardia aldolase inhibitors: GAPDH coupling enzyme | 1,500 tested, 6% active | AID 2795 | GAPDH coupling enzyme counterscreen, biochemical, qHTS | Potency, µM (series often up to 57.5 µM), hits mostly inhibitors | shares compounds with Giardia FBPA inh-1; note: nearly all actives have a fitted effect of over 55% in size
# Numbers stand for hits; – = inactive; ? = inconclusive; · = not tested or not shown; [ ] = remark or other dose. Unless noted, calls come from the whole dose curve; as a rule, active = well fitted curve in the direction sought with a large enough effect; inconclusive = small, poorly fitted or top-dose-only effect, or another doubt; inactive = no such curve, though single readings can be large; an effect the other way counts as inactive or inconclusive.
SMILES,Cycloheximide cs,NS1 inh,Pf growth 96h,Pf growth 48h,Giardia FBPA inh-1,Shiga inhibitor,Giardia growth,Mammal cell tox,Giardia FBPA inh-2,Rabbit FBPA inh,GAPDH coupling
CCCCc1nc2cc(C(=O)NC3CCOC(C)(C)C3)ccc2o1 (stereo unspecified),–,–,?,–,·,–,·,·,·,·,·
CO[C@H]1COC(=O)[C@@H](C)COC(=O)[C@@H](Cc2ccccc2)NC(=O)C/C=C\[C@H]1C,·,·,·,·,–[12.9 µM],·,·,·,·,·,·
CC(=O)N(C)c1ccc(N=Nc2c(C)[nH]n(-c3ccccc3)c2=O)cc1,–,–,11.7µM,?,4.47µM,–,–,–,–,–,–
C=CCn1c(=O)c2c(nc3n2CCCN3Cc2ccccc2)n(C)c1=O,–,–,–,?,–,–,·,·,·,·,·
Cc1nc(NC(=O)CN2CCN(c3ccccc3F)CC2)sc1C(=O)N(C)C,–,–,–,?,3.16µM,–,–[10.4 µM],–,–,–,–
Cc1nnc(NC(=O)CN2CCN(Cc3ccccc3)CC2)s1,–,–,–,–,6.3µM,–,–[10.4 µM],–,–,–,–
CCOC(=O)c1c(O)c(O)c(C(=O)OCC)n1-c1ccccc1,–,–,–,–,19.9µM,–,–,–,–,–,–
Cn1ccnc1P(=S)(c1nccn1C)c1nccn1C,–,–,–,–,7.94µM,–,–,–,–,–,–
CCCN1CCN(CC(=O)Nc2nnc(C)s2)CC1,–,–,?,–,7.9µM,–,–,–,–,–,–
O=C(O)c1ccc(S(=O)(=O)N(Cc2ccccc2)C2CCCCC2)cc1,–,–,–,–,–,–,·,·,·,·,·
O=C1CC(NS(=O)(=O)c2cccs2)CN1c1ccccc1 (stereo unspecified),·,·,–,–,·,·,·,·,·,·,·
COc1ccc(C(=O)NC2CC(C)(C)Cc3c2cnn3-c2ccccc2)cc1OC (stereo unspecified),–,–,?,–,·,–,·,·,·,·,·
CNC(=O)COc1coc(CN2CCN(c3ccccc3F)CC2)cc1=O,–,–,?,–,·,–,·,·,·,·,·
CCCCCCCCn1c2c(c(=N)c3ccccc31)CCC2,–,–,–,–,–,–,·,·,·,·,·
CCOc1ccccc1NC(=O)C(CC)Sc1nc2ccncc2[nH]1 (stereo unspecified),–,–,?,–,14.1µM,–,–[10.4 µM],–,–,–,–
COc1ccc(N(CC(=O)NCc2ccco2)C(=O)CCC(=O)Nc2nccs2)cc1,–,–,–,–,–,–,·,·,·,·,·
CCCN1C2=NCCCN2c2ccccc21,–,–,?,–,–,–,·,·,·,·,·
Cc1nnc(NC(=O)CN2CCN(Cc3ccc(F)cc3Cl)CC2)s1,–,–,–,–,3.2µM,–,–,–,–,–,–
COc1cc(/C=C/C(=O)OCC(=O)NC(=O)NC(C)C)ccc1O,–,–,–,?,–,–,·,·,·,·,·
O=C(CN1CCN(Cc2ccc(F)cc2)CC1)Nc1nc2ccccc2s1,–,–,?,–,14µM,–,–,–,–,–,–
CC(C)N(CC#CCC(O)(c1ccccc1)c1ccccc1)CCO,–,–,?,–,15.8µM,–,–,–,–,–,–
CSC(=O)NC(=O)NC(=O)c1ccc([N+](=O)[O-])cc1,–,–,–,–,–,–,·,·,·,·,·
COc1ccccc1CNC(=O)[C@H](C)NC(=O)C1CCN(C(=O)[C@@H]2CCCN2C(=O)OC(C)(C)C)CC1,–,–,?,?,–,–,·,·,·,·,·
N#CCC(=O)Nn1c(=S)[nH]c2ccccc2c1=O,–,·,?,–,3.5µM,–,–,–,–,–,–
CCc1nnc(NC(=O)CN2CC(C)OC(C)C2)s1 (stereo unspecified),–,–,–,–,3.5µM,–,–[10.4 µM],–,–,–,–
CCCn1c(C(C)NS(=O)(=O)c2ccccc2)n[nH]c1=S (stereo unspecified),–,–,–,–,10µM,–,–,–,–,–,–
